An excerpt weighted towards active compounds, which were near 4.8% of everything screened.
hcDAF12 agonist – activates DAF-12 receptor from parasite H. contortus; HEK293 hcDAF-12 lit1-tk-luc reporter, luminescence; 0% DMSO, 100% Δ7-dafachronic acid; activation, % at 6.8 µM; 1.4% of 370,000 active;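 active = activation above the mean of all tested compounds plus 3 SD, cut at about 5.5% in these data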
NR1D1 modulator – modulates human Rev-erb alpha binding to DNA; P20393; activity, % at 10 µM; 0.79% of 370,000 active; Rev-erbα–FITC-DNA binding, fluorescence polarization, 90 min; AID 1259318;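 active = activity above about 14%, limit read from the data; passing the limit was not always enough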
ssDAF-12 act – S. stercoralis DAF-12 activation, primary screen; HEK293 ssDAF-12/GRIP1 lit1-tk-luc reporter, luminescence; % of 3 µM dafachronic acid response; activation, % at 6.8 µM; 1% of 370,000 active; AID 652126;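 active = activation above the mean over all tested compounds plus 3 SD, cut at about 0.9% in these data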
DAX1 inh-1 – blocks DAX1 repression of SF-1 activated StAR promoter. inhibition, % at 6.8 µM. AID 652010. HEK293T StAR-luciferase reporter, SF-1/DAX-1 repression relief. 1.1% of 370,000 active;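 active = inhibition above the mean over all tested compounds plus 3 SD, cut at about 3.6% in these data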;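 also: higher inhibition means more luminescence from relief of DAX-1 repression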
DAX1 inh-2 – NR0B1 (DAX1) inhibition. 0.99% of 340,000 active. HEK293 Gal4-DAX1 luciferase reporter, luminescence. inhibition, % at 6.75 µM. P51843;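 active = inhibition above the mean over all tested compounds plus 3 SD, cut at about 4.2% in these data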;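 also: inhibition shows as a rise in luminescence from relieved DAX1 repression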
Target sequence (P51843 207-470 limits assumed): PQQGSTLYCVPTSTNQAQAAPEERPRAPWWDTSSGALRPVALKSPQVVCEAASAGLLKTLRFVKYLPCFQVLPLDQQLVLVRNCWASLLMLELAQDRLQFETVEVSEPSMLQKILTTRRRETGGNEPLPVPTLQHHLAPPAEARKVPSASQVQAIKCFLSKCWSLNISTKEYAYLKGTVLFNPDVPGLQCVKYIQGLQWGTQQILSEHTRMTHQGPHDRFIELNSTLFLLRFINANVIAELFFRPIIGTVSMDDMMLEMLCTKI
hgDAF-12 ag – hgDAF-12 agonism, primary luciferase screen; HEK293 GAL4-hgDAF12 UAS-luciferase reporter, agonist luminescence; normalized to butyrate control; AID 687014; 1.8% of 370,000 active; activation, % at 6.8 µM;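 active = activation above a cutoff set at the mean of all screened compounds plus 3 SD, cut at about 10% in these data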
NR1D1 mod conf – confirmation of modulators of human Rev-erb alpha DNA binding | AID 1259319 | Rev-erb alpha FITC-DNA binding, fluorescence polarization, 90 min | shares compounds with NR1D1 modulator | 61% of 3,000 active | activation, % at 25 µM;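 active = activation at or above a set limit, or at least 3 SD above the negative control mean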
RORg counter – RORgamma DNA-binding activity, dose-response counter-screen. purified RORgamma protein-FITC-DNA binding, fluorescence polarization. 8% of 910 active. AID 1259320. IC50, µM. shares compounds with NR1D1 modulator;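 active = Compounds whose fitted half-maximal concentration for disrupting protein-DNA binding is below 10 micromolar; the record names Rev-erb in its text, so the target is in doubt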
Of the large screens only hits and unclear results are named; the others gave an inactive call (follow-up assays come after a bar, where shown).

CC(O)/C=C/c1ccc2ccccc2n1 (stereo not drawn)	none
O=C(O/N=C(\c1ccccc1)c1ccncc1)c1ccccc1Cl	none
COc1ccccc1CNC(=O)CSc1ccc(C)cc1	none
CCCCCCCC(=O)N[C@H]1CC[C@@]23CCCN2C(=O)CCC[C@H]3[C@H]1C	none (no result: DAX1 inh-1, DAX1 inh-2)
CCOC(=O)[C@@]12CCCC=C1N(CCc1ccc(Cl)cc1)C(=O)[C@H]2CC(=O)NCC1CCCCC1	none (no result: DAX1 inh-2)
Cc1ccc(-c2nnc(SCC(=O)c3ccc(O)c(O)c3)n2-c2ccc(Cl)cc2)cc1	none (no result: DAX1 inh-2)
COc1cc(O)c2c(c1)OC(C)(C)CC2=O	none
CCOc1ccc2nc(N/C(N)=N/C(=S)Nc3cccc(C)c3)nc(C)c2c1	NR1D1 modulator 35 | NR1D1 mod conf 37 | RORg counter inactive
CCOC(=O)c1c(NC(=O)CSc2nc(C)cc(C)c2C#N)sc(C(C)=O)c1C	NR1D1 modulator 35.2 | NR1D1 mod conf 16.7
COc1cccc2c1[C@H](/C=C/c1ccccc1)[C@@H]([C@H](O)COC(C)=O)OC2	none (no result: DAX1 inh-2)
Cc1nc(C(=O)Nc2ccccc2Cl)cc2c1[nH]c1ccccc12	NR1D1 modulator 21.2 | NR1D1 mod conf inactive
Cc1cccn2c(=O)c3cc(C(=O)NC4CCCCC4)c(=N)n(Cc4ccccc4)c3nc12	none
CCOC(=O)c1c(NC2=NS(=O)(=O)c3ccccc32)sc2c1CCC(C)C2 (stereo not drawn)	NR1D1 modulator 41 | NR1D1 mod conf inactive
Cc1ccccc1C(=O)N=c1ccn(-c2nc3ccccc3nc2NS(=O)(=O)c2ccc(F)cc2)cc1	NR1D1 modulator 35 | NR1D1 mod conf 92 | RORg counter inactive
COc1cc2c(cc1OC)C1(Nc3c-2c(C)nn3-c2ccccc2)C(=O)Nc2ccccc21 (stereo not drawn)	NR1D1 modulator 18 | NR1D1 mod conf inactive
O=C(CSc1ncnc2c1oc1ccccc12)Nc1ccccc1F	NR1D1 modulator 606 | NR1D1 mod conf 616 | RORg counter inactive
C/C(CC(=O)Nc1ccc2c(c1)OCCO2)=N\NC(=O)c1ccccc1F	none
O=C(Nc1ccc(F)cc1)c1oc2ccccc2c1NC(=O)C1CCCC1	NR1D1 modulator 26 (no result: hcDAF12 agonist, ssDAF-12 act, DAX1 inh-1, hgDAF-12 ag) | NR1D1 mod conf inactive
COc1ccc(C2=NN(C(=O)CSc3nc(=O)n4cc(C)ccc4n3)C(c3ccc(C)cc3)C2)cc1 (stereo not drawn)	NR1D1 modulator 57.5 | NR1D1 mod conf 19.8
Cc1cccc(NC(=S)N2CCC(C(=O)c3ccc(F)cc3)CC2)c1C	none
Fc1ccc(Cn2ccc3ccc(-c4ccc5ccn(Cc6ccccc6)c5c4)cc32)cc1	none (no result: DAX1 inh-2)
O=C(CCc1ccccc1-c1ccccc1CCNC(=O)c1ccccc1)NCc1ccccc1	none (no result: DAX1 inh-2)
COc1ccc(CCNC(=O)CSc2nc(N)c(C#N)c(-c3cccs3)c2C#N)cc1OC	NR1D1 modulator 37.3 | NR1D1 mod conf 22.9
O=C(CCn1nnc(-c2cccs2)n1)NCc1ccco1	none (no result: DAX1 inh-2)
COc1ccc(N=Cc2c(O)n(-c3cccc(C)n3)c(=O)c3ccccc23)c(OC)c1	NR1D1 modulator 52.7, DAX1 inh-2 5.2 | NR1D1 mod conf inactive
COc1cc(/C=C2/SC(=S)N(CC(=O)O)C2=O)ccc1OC(=O)c1ccco1	NR1D1 modulator 25.0 | NR1D1 mod conf inactive
O=C(CSc1ncnc2c1sc1ccccc12)Nc1ccc(Br)cc1	NR1D1 modulator 293 | NR1D1 mod conf 195 | RORg counter inactive
Cc1nc(N(C)C2CCCCC2)c2nnn(Cc3ccc(F)cc3)c2n1	NR1D1 modulator 31.3 | NR1D1 mod conf inactive
O=C(CSc1nc2ccccc2c(=O)[nH]1)c1cccs1	none
COC(=O)c1cc(S(=O)(=O)NCC2CCN(C(=O)C(=O)c3cccs3)CC2)cs1	none (no result: DAX1 inh-2)
COc1ccc(C(=O)OCC(=O)Nc2nc3c(F)c(F)c(F)cc3s2)cc1OC	NR1D1 modulator 20 | NR1D1 mod conf inactive

Screening results: PubChem, several laboratories
